Records with an inconclusive call do not appear. The source made the active and inactive calls. Calls follow the shape of the dose curve; as a rule, active = well fitted cell-killing curve with a large enough effect; inconclusive = small, poorly fitted or top-dose-only effect, or effect the other way; inactive = no such curve, though single readings can be large or run the other way.
Potency is read from the fitted curve at half-maximal effect.

A short description of the assay: Viability qHTS for spleen associated tyrosine kinase inhibitor (SYKi) drug resistant MV4-11 cells (AID 1963824). Also: nearly all actives have a fitted effect of over 35% in size. The settings on record: SYKi-resistant MV4-11 viability, CellTiter-Glo, 72 h; series mostly up to 45 µM. Summed up:
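SYK inhibitor-resistant MV4-11 AML cells, 500 per well, added to predispensed compounds and incubated 72 hr at 37 C, 5% CO2. Viability measured by CellTiter-Glo luminescence after 10 min at room temperature.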
On to `CC1=CC(=O)[C@@]2(C(C)C)C[C@@H]12`, for which the Potency is 13 µM (active). In the case of `C=C1CCC2C(C)(C(=O)O)CCCC2(C)C1CCC(C)CC(=O)O` (stereo not drawn) it was 4.53 µM (active); in that of `COC1CC(=O)C23C(=O)NC(CC(C)C)C2C(C)C(C)=CC3/C=C(\C)CCC1O` (stereo not drawn), 7.96 µM (active).

Values taken from PubChem BioAssay (NCATS).
